Data reported in PubChem BioAssay (NCATS).
Values joined by “and” are separate entries in the source; they are usually repeats but may differ in a detail not shown here. Equal entries are not always repeated. Inconclusive results are not listed. Unmarked numbers belong to inactive results. Active and inactive are the calls of the source. Calls follow the shape of the dose curve; as a rule, active = well fitted cell-killing curve with a large enough effect; inconclusive = small, poorly fitted or top-dose-only effect; inactive = flat fitted curve, though single readings scatter.

Test: Cellular viability qHTS for adrenocortical cancer (ACC) cell line SW-13 (AID 1963989); also: nearly all actives have a fitted effect of over 65% in size;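 as to activity (max response): cells grown in serum-free medium with ITS supplement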
Conditions: SW-13 ACC cells viability, CellTiter-Glo, 48 h; activity (max response): stronger effect = lower value
From the text: PI: Naris Nilubol, MD Surgical Oncology Program, National Cancer Institute (NCI) National Institute of Health (NIH), Bethesda, Maryland Adrenocortical cancer (ACC) is a rare malignancy with poor survival outcomes and few treatment options. Currently, mitotane is the only FDA-approved therapy for ACC. Although adjuvant radiation therapy is rarely utilized, it has the potential to improve survival in select cases. Through a quantitative high-throughput drug screen (qHTS), we identified auranofin (AF), a thioredoxin reductase (TXNRD) inhibitor, as a promising candidate drug. This study aims to evaluate whether AF can enhance the efficacy of radiation therapy in the treatment of ACC. Two human ACC cell lines, SW-13 and NCI-H295R, were screened using the National Center for Advancing Translational Sciences (NCATS) Pharmaceutical Collection (NPC) and the Mechanism Interrogation PlatE (MIPE) library (~4,991 compounds). CellTiter-Glo (Cat # G7570, Promega, Madison, WI) was utilized to measure cell viability. Described herein are the results of the corresponding viability assay.
PROTOCOL TABLE (as described by Inglese J, Shamu CE and Guy RK. 2007) SEQUENCE No. (e.g., 1, 2, 3, etc.); […] (e.g., Cells, Incubation, Reagent, etc.); VALUE; DESCRIPTION. 1; Cells; 5 uL; white, solid-bottom, 1536-well tissue-culture treated plates. 2; Time; overnight culture at 37C with 5% CO2. 3; Compounds and control; 23 nL; Kalypsis pin tool (Wako USA) equipped with a 1536-well pin head to transfer to the assay plates. 4; Time; 48 hours; 37C with 5% CO2. 5; Reagent; 4 uL; CellTiter-Glo luminescent substrate mix. 6; Time; 20 min at room temperature. 7; Detection; Luminescence; ViewLux plate reader NOTES (numbers refer to Sequence numbers above) 1. SW13 cells were harvested from a T175 flask and resuspended in ITS-supplemented DMEM serum-free medium at a concentration of 300 000 cells/mL. Then 5 uL of resuspended cells were dispensed into each well of white, solid-bottom, 1536-well tissue-culture-treated plates using a multidrop combi dispenser. The plates were covered with stainless steel gasket lids. 2-3. The plates were cultured overnight at 37C with 5% CO2. Twenty-three nL of compounds (eight selected concentrations from the NPC / MIPE) or positive control (10 mM stock of bortezomib) in DMSO was transferred to each well of the assay plate using a pin tool (Kalypsys, San Diego, CA, USA). The final concentration of the compounds in the 5 uL assay volume ranged from 0.5 nM to 46 uM. 4-6. After 48 hours of incubation at 37C and 5% CO2, 4 uL of CellTilter-Glo luminescent substrate mix (Promega, Madison, WI, USA) was added to each well. Then the plates were incubated for 20 minutes at room temperature. 7. After incubation, luminescence was measured using a ViewLux plate reader (PerkinElmer, Waltham, MA, USA) with a clear filter was used to measure the number of metabolically competent cells. To determine compound activity in the qHTS assay, the titration-response data for each sample was plotted and modeled by a four-parameter logistic fit yielding IC50 and efficacy (maximal response) values. […] REFERENCES: Inglese J, Shamu CE and Guy RK, Reporting data from high throughput screening of small molecule libraries, Nature Chemical Biology, 2007, 3(8): 438-441. doi.org/10.1038/nchembio0807-438.
% is scaled to controls: 0 for no effect and ±100 for the full control effect; potency is read from the fitted curve at half-maximal effect.

Row | Compound | activity (max response) | Potency
1 | CC(=O)[C@H]1CC[C@H]2[C@@H]3CC=C4C[C@@H](O)CC[C@]4(C)[C@H]3CC[C@]12C | 14.9% and 3.3% | 
2 | C[C@@H](O)[C@H]1C(=O)N2C(C(=O)O)=C(S[C@@H]3CN[C@H](CNS(N)(=O)=O)C3)[C@H](C)[C@H]12 | 7.35% | 
3 | Cc1cc(CS(=O)(=O)c2ccccc2)cc(OCc2ccc(CN3CCC[C@@H]3CO)cc2)c1 |  | 28.2 µM (active)
4 | COc1ccc(CCN(C)CCCN2CCc3cc(OC)c(OC)cc3CC2=O)cc1OC | 5.36% | 
5 | O=C(Nc1ncc(-c2cc(C(F)F)nn2-c2c(Cl)cccc2Cl)s1)C1CC1 |  | 0.316 µM (active)
6 | CC[C@]12CCCN3CCc4c(n(c5ccccc45)[C@@](O)(C(=O)OC)C1)[C@@H]32 | 1.04% | 
7 | COc1ccc2[nH]c(C(=O)N3CCC(CC(C)(C)O)CC3)cc2c1 | -4.14% | 
8 | COc1ccc(Nc2nccc(NCCO)n2)cc1 | 5.92% | 
9 | O=C(N[C@H](CO)[C@H](O)c1ccc([N+](=O)[O-])cc1)C(Cl)Cl | -5.45% | 
10 | O=C(Nc1ccc(OC(F)(F)F)cc1)c1sccc1NCc1ccnc2ccccc12 | -29.8% | 
11 | CCN(CC)CCc1nc(-c2ccccc2)no1 | -1.01% | 
12 | C[C@@H](O)[C@H](N)C(=O)O | 12.2% | 
13 | O=C(Nc1cc(C(F)(F)F)cc(C(F)(F)F)c1)c1cc(Cl)ccc1O |  | 0.355 µM (active)
14 | Nc1nnnn1-c1ccccc1 | 1.62% | 
15 | CCCCCCCCCCCCCCCCCCCCCCO | -13.9% | 
16 | C[N+]1(C)CCCC(OC(=O)C(O)(c2ccccc2)c2ccccc2)C1 (stereo not given) | -0.325% | 
17 | C[N+](C)(C)CCCCCC[N+](C)(C)C | 10.1% | 
18 | CCCC(CCC)(C(=O)OCC)C(=O)OCC | 12.5% | 
19 | COc1cc(-c2cn(C)c(=O)c3cnccc23)c(OC)cc1CN(C)C | 19.4% | 
20 | C=CC(=O)Nc1cccc(Oc2nc(Nc3ccc(N4CCN(C)CC4)cc3)ncc2Cl)c1 |  | 1.26 µM (active)

Row | Compound | activity (max response) | Potency
21 | CC(=O)O[C@H]1CC[C@@]2(C)C(=CC[C@@H]3[C@@H]2CC[C@]2(C)C(C(C)=O)=CC[C@@H]32)C1 | 8.77% | 
22 | O=c1c(-c2ccc(O)cc2)coc2cc(O)ccc12 | -14.3% | 
23 | CC(C)N(CCCNC(=O)Nc1ccc(C(C)(C)C)cc1)C[C@H]1O[C@@H](n2cc(Br)c3c(N)ncnc32)[C@H](O)[C@@H]1O |  | 28.2 µM (active)
24 | N#Cc1ccc(C2CCCc3cncn32)cc1 (stereo not given) | -11.9% | 
25 | COc1ccc2c(OCc3nnc4ccc(-c5ccccc5)nn34)ccnc2c1 | -4.03% | 
26 | COc1nccc(-c2c(-c3ccc(F)cc3)ncn2C2CCNCC2)n1 | -17.6% | 
27 | CN1CCN(C(c2ccccc2)c2ccccc2)CC1 | -4.21% | 
28 | CS(=O)(=O)c1ccc(-c2cnc(NCc3ccco3)n3cnnc23)cc1 | -12% | 
29 | CN1CCN(c2ccc3nc(-c4cc(C(C)(C)C)c(OCCCC(=O)NCCCN=[N+]=[N-])c(C(C)(C)C)c4)[nH]c3c2)CC1 |  | 3.98 µM (active)
30 | CN1C(=O)c2ccccc2C1=O | -9.75% | 
31 | C/C=C/C/C=C/CCC(=O)[C@H]1O[C@H]1C(N)=O |  | 25.1 µM (active)
32 | CCCCCCCC(=O)[O-].CCCCCCCC(=O)[O-].[Zn+2] | 2.96% | 
33 | CC(C)(C)c1cc(NC(=O)Nc2ccc(-c3cn4c(n3)sc3cc(OCCN5CCOCC5)ccc34)cc2)no1 | 1.45% | 
34 | C[C@@H](O)[C@H]1C(=O)N2C(C(=O)O)=C(SCCN=CN)C[C@H]12 | -5.98% | 
35 | Fc1ccc(-c2csc3ncnc(NCc4ccc5c(c4)OCO5)c23)cc1 |  | 15.8 µM (active)
36 | COCCNCc1ccc(-c2cc3nccc(Oc4ccc(NC(=S)NC(=O)Cc5ccc(F)cc5)cc4F)c3s2)nc1 |  | 28.2 µM (active)
37 | COc1cc2c3c(n(CCCNCCO)c(=O)c2cc1OC)-c1cc2c(cc1C3=O)OCO2 |  | 0.447 µM (active)
38 | N#C[C@@H]1C[C@@H]2C[C@@H]2N1C(=O)[C@@H](N)C12CC3CC(CC(O)(C3)C1)C2 | 7.26% | 
39 | CCOC(=O)[C@H](CCc1ccccc1)N[C@H]1CS[C@H](c2cccs2)CN(CC(=O)O)C1=O | 6.33% and 0.504% | 
40 | CC1COc2c(N3CCN(C)CC3)c(F)cc3c(=O)c(C(=O)O)cn1c23 (stereo not given) | 4.41% and 9.62% | 
